Hits are enriched below; roughly 2% of the tested compounds scored in any of these assays.
sPLA2-III inh: Inhibits HGIII-sPLA2 liposome hydrolysis, primary screen | Q9NZ20 | QFRET BODIPY PC-A2 liposome hydrolysis, fluorescence | inhibition, % at 12.2 µM | hit rate 0.56% among 370,000;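 active means inhibition above mean plus 3 SD of compounds lying within the high and low control bounds, cut at about 19% in these data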;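 further: 0% = median of test compound wells and 100% = no enzyme DMSO wells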
Neddyl block: blocks human cullin neddylation. TR-FRET cullin neddylation, biochemical. inhibition, % at 25 µM. hit rate 0.58% among 360,000. AID 651699; in the data active means inhibition above about 36%
Target sequence (P61081 whole entry, looked up): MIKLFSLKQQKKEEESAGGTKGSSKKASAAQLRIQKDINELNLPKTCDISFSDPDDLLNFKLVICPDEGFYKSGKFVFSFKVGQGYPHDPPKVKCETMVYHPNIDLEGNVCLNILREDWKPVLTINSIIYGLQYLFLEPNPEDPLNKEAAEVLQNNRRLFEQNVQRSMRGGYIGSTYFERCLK
Target sequence (Q13564 whole entry, looked up): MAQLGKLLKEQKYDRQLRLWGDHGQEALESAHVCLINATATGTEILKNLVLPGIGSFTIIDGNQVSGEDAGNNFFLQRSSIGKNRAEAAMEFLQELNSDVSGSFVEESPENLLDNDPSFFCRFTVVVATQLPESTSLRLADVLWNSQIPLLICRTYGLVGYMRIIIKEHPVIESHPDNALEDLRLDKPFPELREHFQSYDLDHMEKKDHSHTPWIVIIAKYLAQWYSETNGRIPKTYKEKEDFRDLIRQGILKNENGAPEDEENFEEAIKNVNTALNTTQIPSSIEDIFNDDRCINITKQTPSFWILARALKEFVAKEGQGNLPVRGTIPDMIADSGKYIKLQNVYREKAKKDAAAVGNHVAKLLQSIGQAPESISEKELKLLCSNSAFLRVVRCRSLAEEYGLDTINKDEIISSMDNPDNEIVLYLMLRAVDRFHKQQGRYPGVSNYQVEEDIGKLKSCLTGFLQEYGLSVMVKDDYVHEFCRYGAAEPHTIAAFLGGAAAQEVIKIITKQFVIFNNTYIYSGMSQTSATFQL
DAGLB inh: blocks human DAGLB lipase activity; Q8NCG7; HEK293T DAGLB membrane lysate, EnzChek fluorogenic substrate; inhibition, % at 5.17 µM; hit rate 0.059% among 340,000; in the data active means inhibition above about 34%;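 further: 0% = enzyme with vehicle and 100% = wells lacking enzyme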
NadD inh: inhibitors of Staphylococcus aureus NadD; purified NadD enzyme, colorimetric absorbance read-out; inhibition, % at 20 µM; hit rate 0.78% among 360,000; AID 602399; in the data active means inhibition above about 26%
ARNT-TACC3 inh: ARNT/TACC3 interaction disruption | AlphaScreen His-ARNT PAS-B/GST-TACC3 binding, luminescence; TACC3 fragment carries E629A point mutation | inhibition, % at 9.99 µM | hit rate 0.66% among 390,000 | AID 623870;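 active means mean inhibition of replicates at least 50% and at least half of replicates each reaching 50%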;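 further: 0% = complete ARNT plus TACC3 wells and 100% = ARNT alone without TACC3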
Neddyl conf: cullin neddylation inhibition, confirmation; shares compounds with Neddyl block; TR-FRET cullin neddylation biochemical assay; calls only at 25 µM; hit rate 13% among 1,800; AID 652217; in the data active means inhibition above about 40%;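 further: neddylation substrate is the cullin 1 ring ligase complex with SKP2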
* marks the source's active call; other numbers are inactive results; i = inactive; nt = no result shown; + = active, no number; ! = a repeat was not active.

SMILES	sPLA2-III inh	Neddyl block	DAGLB inh	NadD inh	ARNT-TACC3 inh	Neddyl conf
CS(=O)(=O)N(CC(=O)N/N=C/c1cccc2c1OCCO2)c1ccccc1Br	-34	45*	4	2	4	+
CCOc1ccc2[nH]c(=O)c(CN(Cc3ccco3)C(CC)c3nnnn3Cc3ccccc3)cc2c1 (configuration not stated)	-26	41*	-1	1	nt	i
CCC(=O)Nc1ccc2c(c1)C(=O)N(C)C[C@H](OC)[C@H](C)CN(CC1CCCCC1)[C@H](C)CO2	nt	nt	nt	nt	-3	nt
C[C@H](CO)N1C[C@H](C)[C@@H](CN(C)C(=O)c2ccncc2)OCCCC[C@H](C)Oc2ccc(NC(=O)c3ccccc3)cc2C1=O	nt	nt	nt	nt	-8	nt
COc1cc2c(C#N)c(N3CCCCC3)nc(N)c2c(N)n1	3	-41	-5	7	nt	nt
Cc1cc(C)c2cc(C(=O)Nc3ccc(C)c(F)c3)[nH]c2c1	-8	-12	-6	0	-3	nt
Cc1c(CC(=O)N[C@@H](C)C(=O)O)c(=O)oc2c(C)c3occ(-c4ccccc4)c3cc12	-1	26	1	2	76*	nt
COc1ccc(C)cc1NC(=O)c1nn(-c2ccccc2)cc1OC	-10	49*	-5	-6	nt	i
COc1ccc(/C=N\NC(=O)c2ccc(-c3ccccc3)cc2)cc1COC(C)=O	-3	47*	0	12	1	i
CCOC(=O)C1=C(C)NC(C)=C(C(=O)OCC)C1C(=O)OCC(=O)NC1CCCCC1	-6	39*	0	0	-5	i
COc1ccc(-c2cc(C(=O)OCC(=O)NC(C)(C)C)c3ccccc3n2)cc1	nt	nt	-8	-8	-2	nt
O=C(O)c1ccccc1-c1c2cc(I)c(=O)c(I)c-2oc2c(I)c(O)c(I)cc12	-331	16	-18	28*!	-2	nt
NS(=O)(=O)c1cccc(Nc2nc3ccccc3nc2NS(=O)(=O)c2ccc(Cl)cc2)c1	-57	39*	8	8	-3	+
Cc1cc(-c2ccccc2)c2nncn2n1	3	40*	0	5	-16	+
COc1cc2c(cc1OC)C(C1C(=O)CC(C)(C)CC1=O)N(C(=O)CCl)CC2 (configuration not stated)	2	41*	1	9	5	i
COc1ccc(-c2cn3cccnc3n2)cc1NS(=O)(=O)c1ccccc1	-3	49*	-1	0	-2	i
Cc1c(CC(=O)O)c(=O)oc2cc3occ(-c4ccccc4)c3cc12	-7	26	-5	2	-10	nt
CN(C)C=C1C(=O)c2ccccc2C1=O	3	4	1	2	3	nt
COc1ccccc1Nc1nc(-c2sc(NC(=O)c3ccccc3)nc2C)cs1	8	-23	4	29	15	nt
CC1CCCCC1NC(=O)COC(=O)/C=C/c1ccc2c(c1)OCO2 (configuration not stated)	-3	39*	-3	-2	-2	i
CC(=O)Oc1ccc2nc(/C=C/c3ccccc3)oc(=O)c2c1	-1	45*	4	-2	-4	i
COc1ccc(OC)c(NC=C2C(=O)OC3(CCCCC3)OC2=O)c1	1	52*	1	-2	-8	i
Cc1cc(C)c(O)c(CN(C)Cc2cc(Cl)cc(Cl)c2O)c1	-3	38*	7	1	8	i
C[C@H]1CN([C@@H](C)CO)S(=O)(=O)c2ccc(-c3cccc(C#N)c3)cc2O[C@@H]1CN(C)C(=O)c1ccc(F)cc1	nt	nt	nt	nt	-1	nt
CC(C)NC(=O)N(C)C[C@@H]1OCCCC[C@H](C)Oc2ccc(N(C)C)cc2C(=O)N([C@H](C)CO)C[C@@H]1C	nt	nt	nt	nt	-2	nt
SMILES	sPLA2-III inh	Neddyl block	DAGLB inh	NadD inh	ARNT-TACC3 inh	Neddyl conf
COc1ccc(CN(C)C[C@H]2OCCCC[C@@H](C)Oc3ccc(NS(=O)(=O)c4ccc(C)cc4)cc3C(=O)N([C@@H](C)CO)C[C@@H]2C)cc1	nt	nt	nt	nt	-13	nt
CO[C@@H]1CN(C)C(=O)c2ccc(NC(=O)c3cc(C)on3)cc2OC[C@@H](C)N(C)C[C@@H]1C	nt	nt	nt	nt	1	nt
C[C@H]1CN([C@@H](C)CO)S(=O)(=O)c2ccc(-c3cccnc3)cc2O[C@H]1CN(C)C(=O)C1CCC1	nt	nt	nt	nt	-10	nt
COc1cccc2cc(-c3cn4cccc(C)c4n3)c(=O)oc12	-1	42*	0	13	0	i
COc1cc(NCCCC(C)N)c2ncccc2c1 (configuration not stated)	4	-41	-4	4	67*	nt
Cc1ccc2ccc(C#N)cc2c1O	-1	43*	1	-8	nt	+
CN(C)CCSc1nc(N)c2c3c(sc2n1)CN(C)CC3	-2	39*	-2	-1	16	i
C[C@H](CO)N1C[C@H](C)[C@@H](CN(C)CC2CCCCC2)Oc2ccc(NS(C)(=O)=O)cc2CC1=O	nt	nt	nt	nt	5	nt
CCc1ccc(S(=O)(=O)c2n[nH]n3c2nc(=O)c2ccccc23)cc1	0	46*	10	5	7	i
COc1ccc(-c2cn3cccnc3n2)cc1NC(=O)c1cccs1	16	55*	0	1	-3	+
O=C(Nc1nc(-c2ccccn2)cs1)C1CC1	3	0	1	-1	nt	nt
CCOc1ccc2oc(C(=O)NCC3CCCO3)c(C)c2c1 (configuration not stated)	-9	46*	-5	-1	8	+
CCC(=O)N(C)C[C@@H]1Oc2cc(C#CCOC)ccc2S(=O)(=O)N([C@H](C)CO)C[C@@H]1C	nt	nt	nt	nt	-1	nt
COc1cccc(-c2nnc(NC(=O)CCS(=O)(=O)c3ccc(C)cc3)o2)c1	3	6	-2	0	10	nt
COc1ccc(CCNC(=O)c2cc(-c3ccco3)nc3ccccc23)cc1	10	nt	nt	nt	nt	nt
COc1ccc(-c2cc(C(=O)Nc3ccccc3SC)no2)cc1OC	-3	42*	-1	-12	-6	i
C[C@H](NC(=O)C[C@@H]1CC[C@H](NC(=O)Cc2ccccn2)[C@H](CO)O1)c1ccccc1	nt	nt	nt	nt	-22	nt
O=C(Nc1ccc2c(c1)nc1n2CCN(Cc2ccccc2)C1)NC1CCCCC1	0	nt	1	9	1	nt
Cc1ccc(S(=O)(=O)N(C)C[C@@H]2Oc3ccc(NC(=O)Nc4ccc(C(F)(F)F)cc4)cc3C(=O)N([C@H](C)CO)C[C@@H]2C)cc1	nt	nt	nt	nt	3	nt
O=C(C[C@H]1CC[C@@H]2[C@H](COC[C@@H](O)CN2Cc2ccccc2F)O1)NCc1ccccc1F	nt	nt	nt	nt	-9	nt
Cc1cc(=O)oc2cc(OCC(O)Cn3ccnc3)ccc12 (configuration not stated)	1	40*	-1	-3	6	i
COc1ccc2oc(C(=O)OCC(=O)Nc3ccc(NC(C)=O)cc3)c(C)c2c1	11	1	1	10	6	nt
Oc1cnc2ccccc2c1CN1CCOCC1	8	42*	-1	-1	-9	i
Cc1ccc2cc3cc(C(=O)NCc4ccco4)oc3nc2c1	-5	44*	-2	2	nt	i
